An excerpt weighted towards active compounds, which were near 2.9% of everything screened.
SNCA expr inhib = inhibitors of alpha-synuclein (SNCA) gene expression. HEK-293 SNCA-luciferase knock-in, luminescence, 24 h. Potency, µM (series often up to 57.2 µM), most hits filed as inhibitors. 140,000 tested, 0.17% active. AID 1671194; also: nearly all actives have a fitted effect of over 45% in size
KDM5B inh = blocks human KDM5B histone demethylase activity | Potency, µM (titrated, usually from 57.7 µM), hits mostly inhibitors | Q9UGL1 | KDM5B demethylase, FDH-coupled NADH fluorescence (FDH is formaldehyde dehydrogenase) | AID 1347165 | 220,000 tested, 2.6% active; also: nearly all actives have a fitted effect of over 70% in size
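Measured: NADH fluorescence change, 30 min, RT. System: KDM5BΔAP 200 nM final, H3K4me3 peptide, α-KG, Fe(II), ascorbate, NAD⁺ plus FDH, pH 7.5 HEPES. Compounds: titrated, 10 min pre-incubation with enzyme.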
HEK293 viab = reduces viability of HEK-293 SNCA reporter cells. HEK-293-SNCA-luc viability, GF-AFC fluorescence, 24 h. Potency, µM (doses to about 57.1 µM), most hits filed as cytotoxic. 150,000 tested, 0.12% active. AID 1671193; also: nearly all actives have a fitted effect of over 30% in size
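HEK-293-SNCA-luc cells (1500/well) plated 24 h, then exposed 24 h to a dilution series; GF-AFC added 30 min at 37C, fluorescence 405/540 nm; normalised to medium-only and DMSO wells, Hill fit.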
IP6K1 inh = inhibitors of human IP6K1; IP6K1 kinase, ADP-Glo luminescence, 2 h; stronger effect = lower value; activity change, % (series mostly up to about 58 µM); 140,000 tested, 0.81% active; AID 1645851; in the data active = activity change below about -25%
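ADP-Glo luminescence measures ADP made by human IP6K1 during a 2 h RT reaction with ATP/IP6 (mix at 1.3 mM/130 uM); top library doses 57.5 and 19.1 uM final.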
A number is an active result; 0 = inactive; ? = inconclusive; - = no result given; [ ] = another dose, or the depositor's remark. Unless noted, calls follow the shape of the dose curve; as a rule, active = well fitted curve in the direction sought with a large enough effect; inconclusive = small, poorly fitted or top-dose-only effect, or another doubt; inactive = no such curve, though single readings can be large; an effect the other way counts as inactive or inconclusive.

SMILES	SNCA expr inhib	KDM5B inh	HEK293 viab	IP6K1 inh
CS(=O)(=O)c1ccc(C(=O)NCc2ccccc2)cc1	-	0	-	-
COc1ccc(C2(CNC(=O)C(=O)Nc3cccc(C(F)(F)F)c3)CCCC2)cc1OC	0	0	0	0
COc1ccc(Cl)cc1C(=O)NCc1nnc2ccc(-c3ccccc3)nn12	0	25µM	0	0
COCc1ncc(C)n1CCNC(=O)c1ccc(C)[nH]c1=O	0	22µM	0	0
Cc1nn(CC(=O)N2CCCCCC2)c(=O)c2nc(-c3ccccc3)sc12	0	31.6µM	0	0
CCCNC(=O)Cc1csc2nc(C)c(-c3cc(C)n(-c4ccc(C)cc4)n3)c(=O)n12	0	28µM	0	0
CN1c2cc(C(=O)N3CCOCC3)ccc2OCC1CC(=O)NC(C)(C)C (centres undefined)	0	0	0	0
Cc1cn2nc(C(=O)NC(C)c3ccccc3)cc2c(N2CCSCC2)n1 (centres undefined)	0	?	0	0
CCOC(=O)N1CCN([N+]([O-])=NOc2cc(ON=[N+]([O-])N3CCN(C(=O)OCC)CC3)c([N+](=O)[O-])cc2[N+](=O)[O-])CC1	0	-	0	-
CCOC(=O)C1(Cc2ccc(F)cc2F)CCCN(C(=O)c2c(C)nc3ncccn23)C1 (centres undefined)	0	31.6µM	0	0
CN1C(=O)CO[C@H]2CN(C(=O)c3cnccn3)C[C@H]21	0	?	0	0
COc1ccc(NC(=O)c2cc(NC(=O)C3CCC3)cc3nc(C)ccc23)cc1	0	25µM	0	0
COC1CCN(C(=O)C2(C)CN(Cc3ccccc3)Cc3ccc(Nc4ccccc4)nc32)CC1 (centres undefined)	0	32µM	0	0
CC(=O)NCC(=O)N1Cc2ccccc2CC2(CCCN(CC3CCNC3)C2)C1 (centres undefined)	0	?	0	0
CN1CCC(CNC(=O)C2CCN(C(=O)c3ccc(C(F)(F)F)cc3)CC2)CC1	-	0	-	-
O=C(Cn1c(=O)n(-c2ccccc2)c(=O)c2c3c(sc21)CCC3)c1ccc(F)cc1	0	0	0	0
CCC(=O)N(C1CCOCC1)C1CCN(Cc2cccc(Cl)c2F)CC1	0	0	0	0
O=C(Nc1ccc2oc(-c3ccccc3)nc2c1)C1CCN(c2cnn(Cc3ccccc3)c(=O)c2)C1 (centres undefined)	0	17.8µM	0	0
O=C(c1cccs1)N1CCC(Nc2cccnc2)C1 (centres undefined)	0	?	0	0
COCCOc1ccc(C(=O)N[C@@H]2CN(C(=O)Nc3ccc(F)cc3)CCC[C@H]2O)cc1	0	0	0	0
CCN(CC)C(=O)CC1COc2ccc(C(=O)NCCOC)cc2N1C (centres undefined)	0	28µM	0	0
c1ccc(-c2noc(-c3ccn4c(CN5CCCCCC5)nnc4c3)n2)cc1	0	?	0	0
O=C(c1ccc2cc[nH]c2c1)N1CCC(N2C(=O)C3(CCCCC3)C2c2ccncc2)CC1 (centres undefined)	0	?	0[12.5 µM]	0
CNc1cc(C(=O)N[C@H](c2cccs2)C2CC(O)C2)ccn1 (some centres undefined)	0	28.2µM	0	0
COc1ccc(C(=O)NCc2nnc3ccc(-c4ccc(C)c(C)c4)nn23)cc1	0	20µM	0	0
SMILES	SNCA expr inhib	KDM5B inh	HEK293 viab	IP6K1 inh
O=C1COc2ccc(-c3ccc4c(c3)OCO4)nc2CN1Cc1ccc(C(F)(F)F)cc1	0	32µM	0	0
O=C(Cn1nc(-c2ccccc2)ccc1=O)NCCCN1CCOCC1	-	0	-	-
O=C1Cc2cc(S(=O)(=O)N(Cc3ccccc3)c3ccccc3)cc3c2N1CCC3	-	0	-	-
O=C(NC1CCN(c2cc(-c3cccs3)[nH]n2)C1)c1ccccc1Cl (centres undefined)	?	14µM	?	0
CN(C)c1ccc(C(=C2C=CC(=[N+](C)C)C=C2)c2ccc(N(C)C)cc2)cc1	?	-	?	-57.6
COC(=O)N1CCC2(C1)N=C(c1ccccn1)C(=O)N2 (centres undefined)	0	35µM	0	0
C[C@@H](NC(=O)c1ccc(Cl)cc1)c1c(-c2ccc(F)cc2)noc1C(=O)O	0	?	0	0
COCC(=O)N1C[C@H](NC(=O)c2nc3ccccc3n(C)c2=O)[C@@H](C2CC2)C1	0	22µM	0	0
Cc1nn2c(c1-c1ccnn1C(C)C)N(Cc1ccc(C(=O)O)s1)CCC2	?	25µM	?	0

Screens deposited in PubChem by National Center for Advancing Translational Sciences (NCATS).
